# Source: PubChem BioAssay
# “And” between values parts separate entries of the source, which are not always exact repeats. Equal entries are not always repeated. Where a structure was tested more than once in an assay, its records may differ in their call. The source made the active and inactive calls. Unless noted, no stated cut-off is given here; in the data, active means parasite load remaining mostly below about 12% (no sharp cut-off); inactive means mostly above about 10%.
# Key:
# [1] = Wnt pathway potentiators raising nuclear beta-catenin – imaging, WNT3A-conditioned medium, mouse C2C12, NPC library, primary screen (AID 1117326; in the data active means nuclear beta-catenin stimulation mostly above about 4.2%, no sharp cut-off; inactive means mostly below about 10%); conditions: stronger effect = higher value
# [2] = stimulators of insulin release from INS-1E, primary screen, cell-based, 5 mM glucose, NPC library (AID 1117329;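 active means compound raises insulin release from rat beta cells at 5 mM glucose, no numeric limit stated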); conditions: rat INS-1E insulin secretion, at 10 µM, stronger effect = higher value
# [3] = growth inhibition of GSK3B-pretreated HCT116 cells – cell-based, CellTiter-Glo, 0.2 to 20 µM (AID 1117336;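 active means compounds lowering colon cancer cell viability after pretreatment blocking the GSK3B kinase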); conditions: HCT116 viability after GSK3B inhibitor, at 20 µM, stronger effect = higher value
# [4] = inhibition of endothelial tube formation, primary screen, imaging, VEGF stimulated, CD31 staining, tube area, NPC library (AID 1117340;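 active means compound that reduces growth-factor-driven endothelial tube area in a mixed cell culture, no cutoff stated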); conditions: VEGF-stimulated ADSC/ECFC co-culture, at 10 µM, stronger effect = higher value
# [5] = GLP1 release stimulators, primary, NCI-H716, NPC library (AID 1117341;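 active means compound raises GLP1 secretion from the human gut endocrine cells, with no numeric limit stated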); conditions: NCI-H716 cells, at 10 µM, stronger effect = higher value
# [6] = HCT116 colon cancer cell growth inhibition, primary screen, CellTiter-Glo luminescence, NPC library (AID 1117342;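 active means compounds that lower survival of HCT116 colon cancer cells in the luminescence readout, no numeric limit stated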); conditions: at 20 µM (top of the series)
# [7] = reduced SW480 viability measured with CellTiter-Glo, NPC library, primary (AID 1117343;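 active means compounds that lower viability of the colon cancer cells in the luminescence readout, with no numeric limit stated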); conditions: CellTiter-Glo luminescence; at 20 µM (top of the series)
# [8] = NPC library primary testing for decreased DLD-1 cell viability via CellTiter-Glo (AID 1117346;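 active means compounds that lower survival of DLD-1 colon cancer cells in the luminescence readout, no cutoff given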); conditions: DLD-1 viability, CellTiter-Glo luminescence; at 20 µM (top of the series)
# [9] = yeast 75Q aggregation reduction – 75Q-TubU reporter (AID 1593); conditions: Yeast 75Q polyglutamine aggregation reporter
# [10] = blockers of cytochrome c efflux from mitochondria – biochemical, purified mitochondria (AID 1603); conditions: stronger effect = lower value;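 further: mouse liver mitochondria challenged with calcium chloride; signal normalized to the plate average as 100%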
# [11] = polyglutamine aggregate formation blockers (AID 1604); conditions: polyglutamine-induced protein aggregation inhibition assay; stronger effect = higher value; tested at 2.5 µM
# [12] = molecular target: 6-phosphogluconate dehydrogenase, decarboxylating (Homo sapiens) (UniProt P52209); experiment: inhibition of human phosphogluconate dehydrogenase – biochemical, recombinant enzyme, NADPH absorbance, primary screen (AID 1159550;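 active means at least 20% inhibition of 6-phosphogluconate dehydrogenase activity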); conditions: recombinant 6PGD, NADPH absorbance 341 nm; at 10 µM; stronger effect = higher value
# Sequence of 6-phosphogluconate dehydrogenase, decarboxylating (Homo sapiens) (P52209 whole entry, looked up): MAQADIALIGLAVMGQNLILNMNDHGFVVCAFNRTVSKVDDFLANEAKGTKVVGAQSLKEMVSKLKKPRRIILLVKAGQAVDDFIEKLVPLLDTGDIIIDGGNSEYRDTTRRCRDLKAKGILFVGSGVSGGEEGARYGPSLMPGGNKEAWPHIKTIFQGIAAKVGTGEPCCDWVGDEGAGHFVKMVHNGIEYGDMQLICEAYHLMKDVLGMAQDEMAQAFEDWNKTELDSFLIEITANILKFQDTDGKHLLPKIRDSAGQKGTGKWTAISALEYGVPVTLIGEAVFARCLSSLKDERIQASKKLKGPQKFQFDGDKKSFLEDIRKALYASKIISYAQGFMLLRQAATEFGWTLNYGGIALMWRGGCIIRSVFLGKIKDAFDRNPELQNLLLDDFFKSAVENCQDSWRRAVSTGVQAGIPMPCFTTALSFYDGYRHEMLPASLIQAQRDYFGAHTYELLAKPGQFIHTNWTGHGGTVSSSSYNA
# [13] = EMT-state selective cytotoxicity in co-culture – imaging, PC-3E GFP, TEM4-18 mCherry, primary screen (AID 1345086;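 active means compounds killing one labelled cell type while sparing the other, by normalised counts and ratio limits, not self-fluorescent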;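 on all read-outs here: cells exposed to compound for 72 h before imaging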;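 on red/green cell ratio (normalised): normalised mesenchymal count divided by normalised epithelial count so high means epithelial killing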); conditions: PC-3E GFP / TEM4-18 mCherry co-culture, imaging cell counts, at 1 µM; for red/green cell ratio (normalised): actives lie on both sides
# [14] = test system: Aerobactin synthetase IucA (Klebsiella pneumoniae hvKP1); experiment: IucA enzyme inhibition, primary screen, biochemical, Spectrum library (AID 1346200; call rule not given here;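 further: 100% = wells without compound and 0% = wells lacking enzyme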); conditions: malachite green pyrophosphate, A620, at 8 µM, stronger effect = lower value
# [15] = MELAS cybrid and Rieske KO viability enhancers – cell-based, MELAS cybrids, Rieske KO mouse fibroblasts, CellTiter-Glo, primary screen (AID 1508586;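 active means mean z-score across replicates of 1.96 or higher in either the MELAS or the Rieske mutant cell line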;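 further: z relative to plate mean and SD of compound and empty wells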); conditions: low glucose
# [16] = molecular target: NAD(+) hydrolase SARM1 (Homo sapiens) (UniProt Q6SZW1); experiment: blocking NAD cleavage by SARM1 SAM-TIR – cell lysate, NAD-Glo luminescence (AID 1508614;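 active means compound whose remaining NAD level is above about 45 nM, limit read from the data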); conditions: SAM-TIR HEK293T lysate NADase, at 1 µM, stronger effect = higher value
# Sequence of NAD(+) hydrolase SARM1 (Homo sapiens) (Q6SZW1 whole entry, looked up, the tested form may be a part): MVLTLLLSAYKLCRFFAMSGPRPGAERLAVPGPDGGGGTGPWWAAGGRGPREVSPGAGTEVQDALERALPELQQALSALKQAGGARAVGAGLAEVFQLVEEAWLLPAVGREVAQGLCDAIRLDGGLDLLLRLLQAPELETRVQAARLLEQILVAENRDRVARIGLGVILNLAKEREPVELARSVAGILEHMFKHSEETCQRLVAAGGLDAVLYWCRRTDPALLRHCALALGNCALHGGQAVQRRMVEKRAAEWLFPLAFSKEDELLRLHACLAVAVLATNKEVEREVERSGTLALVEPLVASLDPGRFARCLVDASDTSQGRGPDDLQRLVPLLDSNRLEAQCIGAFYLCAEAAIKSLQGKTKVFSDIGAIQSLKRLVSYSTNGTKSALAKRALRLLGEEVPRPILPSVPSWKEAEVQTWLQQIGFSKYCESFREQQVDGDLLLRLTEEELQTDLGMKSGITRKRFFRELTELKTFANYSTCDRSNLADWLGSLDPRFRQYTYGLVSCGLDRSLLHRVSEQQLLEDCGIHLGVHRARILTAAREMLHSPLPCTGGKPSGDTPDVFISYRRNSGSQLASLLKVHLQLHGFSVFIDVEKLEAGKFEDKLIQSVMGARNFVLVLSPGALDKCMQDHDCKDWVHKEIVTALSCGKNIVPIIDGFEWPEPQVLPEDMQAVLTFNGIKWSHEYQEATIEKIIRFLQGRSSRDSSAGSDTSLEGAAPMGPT
# [17] = molecular target: Mitogen-activated protein kinase 7 (Homo sapiens) (UniProt Q13164); experiment: Gal4-ERK5 driven luciferase induction – cell-based, HTS, primary screen (AID 1508626;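 active means luciferase signal above three times the same-plate solvent-only control wells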;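 further: luciferase driven by Gal4-ERK5 fusion binding five Gal4 sites before minimal TATA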); conditions: HeLa Gal4-ERK5 transactivation, 18 h, at 5 µM, stronger effect = higher value
# Sequence of Mitogen-activated protein kinase 7 (Homo sapiens) (Q13164 whole entry, looked up, the tested form may be a part): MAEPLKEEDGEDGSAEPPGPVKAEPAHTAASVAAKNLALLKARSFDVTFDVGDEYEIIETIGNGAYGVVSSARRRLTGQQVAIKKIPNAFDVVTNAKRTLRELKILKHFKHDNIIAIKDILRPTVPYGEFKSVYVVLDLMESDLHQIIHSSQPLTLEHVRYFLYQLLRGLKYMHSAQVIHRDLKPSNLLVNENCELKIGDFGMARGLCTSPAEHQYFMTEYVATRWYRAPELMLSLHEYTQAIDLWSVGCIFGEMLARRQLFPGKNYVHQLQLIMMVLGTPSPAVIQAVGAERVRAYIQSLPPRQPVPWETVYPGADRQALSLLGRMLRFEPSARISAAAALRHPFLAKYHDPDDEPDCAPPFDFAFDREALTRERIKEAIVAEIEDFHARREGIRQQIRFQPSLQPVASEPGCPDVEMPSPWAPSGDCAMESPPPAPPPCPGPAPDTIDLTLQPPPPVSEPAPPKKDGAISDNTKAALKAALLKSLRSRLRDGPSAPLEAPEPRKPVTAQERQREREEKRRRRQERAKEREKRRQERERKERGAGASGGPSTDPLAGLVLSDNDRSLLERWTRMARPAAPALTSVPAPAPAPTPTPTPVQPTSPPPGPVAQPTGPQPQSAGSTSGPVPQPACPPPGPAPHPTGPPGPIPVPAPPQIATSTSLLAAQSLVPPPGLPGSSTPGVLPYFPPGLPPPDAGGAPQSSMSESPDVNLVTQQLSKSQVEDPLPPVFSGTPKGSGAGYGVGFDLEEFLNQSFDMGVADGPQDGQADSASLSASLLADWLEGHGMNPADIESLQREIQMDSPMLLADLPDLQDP
# [18] = galactose survival enhancers in mitochondrial complex I cybrids – cell-based, galactose medium, ATP luminescence, primary screen (AID 1645843;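 active means z-score of at least 1.8 in each of two replicates, scored against plate mean and spread of sample wells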;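 further: positive z means more ATP and so rescue of galactose-driven cybrid death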); conditions: complex I mutant cybrid cells, 72 h, stronger effect = higher value
# [19] = P. berghei load reduction in hepatocytes – cell-based, HepG2, luciferase luminescence, HepG2 viability, primary screen (AID 624349);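 further: 100% = mean of DMSO negative control wells on the same plate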; conditions: P. berghei liver stage in HepG2, luciferase luminescence, concentration not given here; parasite load remaining: stronger effect = lower value; viability: measured here: HepG2 viability without parasites
# [20] = viability loss with induced miR-34 in A549 – imaging, A549 dox-inducible miR-34, nuclei and caspase counts, primary screen (AID 1347080;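 active means compounds whose cell count with miR-34 switched on is under 0.7 times the count with it off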); conditions: A549 miR-34 inducible, Hoechst nuclei count, 48 h
# [21] = measured here: epithelial PC-3E GFP cell survival
# [22] = measured here: mesenchymal TEM4-18 mCherry cell survival
# [23] = MELAS cybrid survival, CellTiter-Glo 48 h, stronger effect = higher value
# [24] = Rieske KO mouse fibroblast survival, CellTiter-Glo 72 h
# [25] = measured here: relative caspase fold change +Dox/-Dox
# [26] = measured here: total cells with miR-34 induction, stronger effect = lower value
# [27] = measured here: total cells without miR-34 induction
smiles,measurement,setting,value
CN1CCC(O)(c2ccc(F)cc2)C(C(=O)c2ccc(F)cc2)C1 (stereo unspecified),nuclear beta-catenin stimulation,[1]; at 10 µM,20.8% (inactive)
same,nuclear beta-catenin stimulation,"[1]; stimulation, at 2 µM",1.6%
same,insulin secretion stimulation,[2],5% (inactive)
same,viability decrease,[3],-1.23% (inactive)
same,tube area decrease,[4],18% (inactive)
same,GLP1 secretion stimulation,[5],4.8% (inactive)
same,inhibition of viability,[6],4.35% (inactive)
same,viability decrease (inhibition),[7],87% (active)
same,viability decrease (inhibition),[8],72.8% (active)
O=c1[nH]c2ccccc2n1C1CCN(CCCC(c2ccc(F)cc2)c2ccc(F)cc2)CC1,score,[9],1.1
same,cytochrome c release ratio,[10],1.41
same,inhibition of aggregation,[11],38.1%
same,nuclear beta-catenin stimulation,[1]; at 10 µM,7.8% (inactive)
same,nuclear beta-catenin stimulation,"[1]; stimulation, at 2 µM",0.2%
same,insulin secretion stimulation,[2],0.4% (inactive)
same,viability decrease,[3],98.9% (active)
same,tube area decrease,[4],108% (active)
same,GLP1 secretion stimulation,[5],-4.5% (inactive)
same,inhibition of viability,[6],99.6% (active)
same,viability decrease (inhibition),[7],102% (active)
same,viability decrease (inhibition),[8],99.3% (active)
same,inhibition,[12],13.7% (inactive)
same,red/green cell ratio (normalised),[13],0.96 (inactive)
same,normalised cell number,[13]; [21],1.24
same,normalised cell number,[13]; [22],1.19
same,activity remaining,[14],128% (inactive)
same,z-score,[15]; [23],0.83 (inactive) and 0.29 (inactive)
same,z-score,[15]; [24],0.702 and -0.0813
same,remaining NAD,[16],10 nM (inactive)
same,luciferase signal,[17],68 AU (inactive)
same,z-score,[18],-1.29 (inactive) and -1.18 (inactive) and -2 (inactive)
c1ccc2nc(N3CCNCC3)ccc2c1,score,[9],1.22
same,cytochrome c release ratio,[10],0.9
same,inhibition of aggregation,[11],63.9%
same,parasite load remaining,[19],73.5% (inactive) and 55.7% (inactive) and 53.7% (inactive)
same,viability,[19],107% and 72.2% and 102%
same,nuclear beta-catenin stimulation,[1]; at 10 µM,0.1% (inactive)
same,nuclear beta-catenin stimulation,"[1]; stimulation, at 2 µM",-1.9%
same,insulin secretion stimulation,[2],4% (inactive)
same,viability decrease,[3],41.7% (inactive)
same,tube area decrease,[4],-4.1% (inactive)
same,GLP1 secretion stimulation,[5],3.6% (inactive)
same,inhibition of viability,[6],56.9% (active)
same,viability decrease (inhibition),[7],54.9% (active)
same,viability decrease (inhibition),[8],25% (inactive)
same,inhibition,[12],9.28% (inactive)
same,red/green cell ratio (normalised),[13],1.18 (inactive)
same,normalised cell number,[13]; [21],1.13
same,normalised cell number,[13]; [22],1.34
same,activity remaining,[14],124% (inactive)
same,fold change,[20]; stronger effect = lower value,0.855 (inactive) and 0.953 (inactive) and 0.849 (inactive)
same,fold change,[20]; [25],1.3 and 0.736 and 5.89
same,cell count,[20]; [26],9120 and 9090 and 11300
same,cell count,[20]; [27],10700 and 9530 and 13400
same,z-score,[15]; [23],0.387 (inactive)
same,z-score,[15]; [24],0.0895
same,remaining NAD,[16],10 nM (inactive)
same,luciferase signal,[17],28 AU (inactive)
same,z-score,[18],-0.47 (inactive)
C[C@@H]1C[C@@H]([C@H](O)CC2CC(=O)NC(=O)C2)C(=O)[C@@H](C)C1,score,[9],0.04
same,cytochrome c release ratio,[10],1.07
same,inhibition of aggregation,[11],91.3%
same,parasite load remaining,[19],-0.1% (active) and 5.12% (inactive) and 0% (inactive)
same,viability,[19],87.3% and 76.3% and 87.1%
same,nuclear beta-catenin stimulation,[1]; at 10 µM,28.9% (inactive)
same,nuclear beta-catenin stimulation,"[1]; stimulation, at 2 µM",25.8%
same,insulin secretion stimulation,[2],-1% (inactive)
same,viability decrease,[3],88.7% (active)
same,tube area decrease,[4],103% (active)
same,GLP1 secretion stimulation,[5],-4.7% (inactive)
same,inhibition of viability,[6],78.7% (active)
same,viability decrease (inhibition),[7],68.4% (active)
same,viability decrease (inhibition),[8],67.6% (active)
same,inhibition,[12],-13.3% (inactive)
same,red/green cell ratio (normalised),[13],0.97 (inactive)
same,normalised cell number,[13]; [21],0.98
same,normalised cell number,[13]; [22],0.96
same,activity remaining,[14],112% (inactive)
same,fold change,[20]; stronger effect = lower value,1.05 (inactive) and 0.852 (inactive)
same,fold change,[20]; [25],1.03 and 1.84
same,cell count,[20]; [26],2100 and 2650
same,cell count,[20]; [27],1990 and 3110
same,z-score,[15]; [23],-0.121
same,z-score,[15]; [24],4.57
same,remaining NAD,[16],10 nM (inactive)
same,luciferase signal,[17],20 AU (inactive)
